# Pf growth 96h: Primary qHTS for delayed death inhibitors of the malarial parasite plastid, 96 hour incubation. AID 504834, 2011. 320,000 tested, 6.9% active. Potency, µM (series often up to 28.7 µM), actives largely listed as inhibitors. P. falciparum luciferase reporter growth, 96 h
#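 Parasite growth measured via integrated firefly luciferase reporter in P. falciparum. Infected erythrocytes at 2% hematocrit, 0.05% parasitemia final were treated 96 hours at 37 C under 5% CO2, and luminescence was read.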
# NS1 inh: qHTS Assay for Inhibitors of Influenza NS1 Protein Function; Potency, µM (series often up to 46.1 µM); 270,000 tested, 0.4% active; calls by dose curve; note: actives are rising curves; nearly all actives have a fitted effect of over 50% in size
#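 Recovery from NS1-induced slow growth read by OD600 in budding yeast switched to galactose assay medium (pH 6.0, -URA) at 1:100 dilution. Compound 23 nl per well; the matching strain lacking NS1 serves as control.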
# Cycloheximide cs: Cycloheximide Counterscreen for Small Molecule Inhibitors of Shiga Toxin. cell reporter, cycloheximide protein synthesis inhibition counterscreen. max response, %. 300,000 tested, 12% active. AID 2314, 2010; in the data active = max response mostly above about 13%, no sharp cut-off; inactive = mostly below about 14%; note: read at 38.3 µM for the half of the compounds with a filed dose
# Shiga toxin inh: A qHTS for Small Molecule Inhibitors of Shiga Toxin; 290,000 tested, 9.2% active; Vero cells, Shiga toxin protein synthesis inhibition reporter; inhibition, % at 38.7 µM; in the data active = inhibition mostly above about 28%, no sharp cut-off; inactive = mostly below about 43%
# Pf growth 48h: Primary qHTS for delayed death inhibitors of the malarial parasite plastid, 48 hour incubation. 310,000 tested, 5.9% active. AID 504832, 2011. Potency, µM (series often up to 28.7 µM), actives largely listed as inhibitors. P. falciparum luciferase growth in erythrocytes, 48 h
#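 Read-out is firefly luciferase luminescence from an integrated reporter in P. falciparum, so falling signal marks reduced parasite growth. Infected erythrocytes were at 2% hematocrit and 0.1% parasitemia (final) in Albumax-supplemented RPMI 1640.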
# SARS PLpro yeast: qHTS of Yeast-based Assay for SARS-CoV PLP. S. cerevisiae expressing SARS-CoV PLpro, growth rescue. 330,000 tested, 0.19% active. Potency, µM (titrated, usually from 32.9 µM), hits mostly activators; calls by dose curve; note: nearly all actives have a fitted effect of over 55% in size
# Hits are given with their value; 0 = inactive; ? = inconclusive; - = no result given; [ ] = dose if it differs, or a comment. This is a sample that favours compounds with a hit; in the whole collection about 21% have one here. Unless noted, calls come from the whole dose curve; as a rule, active = well fitted inhibition curve with a large enough effect; inconclusive = small, poorly fitted or top-dose-only effect, or another doubt; inactive = no such curve, though single readings can be large or run the other way.
SMILES,Pf growth 96h,NS1 inh,Cycloheximide cs,Shiga toxin inh,Pf growth 48h,SARS PLpro yeast
CCOC(=O)N1CCC(NC(=O)c2cc3c(=O)[nH]c4ccccc4c3n2C)CC1,0,-,0,0,0,0
Oc1ccc(/C=N\Nc2nncc(-c3ccccc3)n2)cc1,2.3µM,0,23,51,?,0
Cc1cccc(N=C2NC(=O)C(CO)(CO)S2)c1,?,0,0,0,0,0
Cc1ccnc(SCCn2c(N3CCN(C)CC3)nc3c2c(=O)[nH]c(=O)n3C)n1,0,?,0,0,0,0
Cc1ccc(S(=O)(=O)Nc2ccc(-c3csc(-c4ccccc4)n3)cc2)cc1,0,0,0,0,0,0
O=C1NC(=S)S/C1=C\c1coc2ccc(O)cc2c1=O,?,0,0,0,0,0
Cc1ccc(C(=O)Nc2nnc(Cc3ccccc3)s2)cc1,0,0,0,0,0,0
CCc1nnc(NC(=O)CC(C)c2ccccc2)s1 (stereo not given),0,0,0,-,0,0
Cc1cccnc1NCc1ccc(O)c2ncccc12,0,0,0,0,?,?
O=C(/C=C/c1ccccc1Cl)Nc1ccccc1,0,0,37,60,0,0
COc1ccc(Nc2nc(OC)nc(N3CCOCC3)n2)cc1,0,0,0,0,0,0
NS(=O)(=O)c1ccc2nc(NC(=O)c3ccc4ncsc4c3)sc2c1,0,0,9.3,0,0,0
Cc1ccc(-c2cc(-c3ccc(C)cc3O)[nH]n2)cc1,0,0,41.3,50.9,0,0
Cc1cccc2cc3c(N)c(C(=O)N4CCc5ccccc54)sc3nc12,?,0,0,0,0,0
O=C(CCC1CCCN(C(=O)c2ccc3cc[nH]c3c2)C1)NCc1ccc(F)c(F)c1 (stereo not given),?,0,29,30,?,0
Cc1cc(C)cc(C(=O)NCC(=O)OCC(=O)Nc2cccnc2Cl)c1,0,0,0,0,0,0
O=C1CC(Sc2nnnn2-c2ccccc2)C(=O)N1c1cccc(Cl)c1 (stereo not given),?,0,20,0,0,0
Cc1cc2ccccn2c1C(=O)Nc1ccc(Cl)cc1,0,0,18,73,0,0
CN(C(=O)COC(=O)c1ccccc1SCC(=O)N1CCCC1)C1(C#N)CCCCC1,?,-,-,-,0,0
O=C(O)CNS(=O)(=O)c1ccc2c(c1)Cc1cc(S(=O)(=O)NCC(=O)O)ccc1-2,0,0,0,0,0,0
COc1ccc(CNC(=O)CCCCCNC(=O)N2CCn3c2nc2ccccc23)cc1,?,0,0,0,?,0
O=C(Nc1ccccc1Cl)c1ccc(Cl)cc1Cl,?,-,54,54,0,0
CC(C)CC(=O)Nc1c2c(nn1-c1cccc(Cl)c1)CS(=O)C2 (stereo not given),0,0,0,0,0[0.00184 µM],0
CC(C)(C)c1ccc(C(=O)N2CCN(S(=O)(=O)c3ccc(Br)s3)CC2)cc1,10.4µM,-,-,-,6.57µM,0
O=C(NCC1CCN(Cc2ccc(Cl)cc2)CC1)C1CCCN(c2ncnc3c2nc2n3CCCCC2)C1 (stereo not given),0,0,0,0,11.7µM,0
SMILES,Pf growth 96h,NS1 inh,Cycloheximide cs,Shiga toxin inh,Pf growth 48h,SARS PLpro yeast
Cc1ccccc1OCCOc1ccccc1C=C(C#N)C#N,0,0,28,36,0,0
COc1ccc(Nc2nc(Nc3ccc(OC)cc3)nc(-n3[nH]c(=O)c(C)c3C)n2)cc1,-,0,0,0,2.6µM,0
CCOc1c(Cl)cc(Cl)cc1CNCCNCCO,?,0,0,0,?,0
Oc1cc2c(cc1O)C1c3ccc(O)c(O)c3OCC1(O)C2 (stereo not given),2.62µM,0,0,0,?,0
COc1cccc(CCNC(=O)c2cc(COc3c(F)cccc3F)on2)c1,?,0,16.2,0,0,0
O=C(O)c1ccc(/C=N/Nc2ccc(F)cc2F)cc1,0,-,40.4,131.2,0,0
COc1ccccc1N1CCN(C(=O)c2nn(-c3ccccc3OC)c(=O)c3ccccc23)CC1,?,0,0,0,9.3µM,0
N#Cc1c(NC(=O)c2ccccc2)sc2c1CCCCC2,?,0,48,55,0,0
CSc1ccc(-c2nc(CN(C)C3CCOC3)c(C)o2)cc1 (stereo not given),?,0,31,42,0,0
Cc1ccc(NC(=O)Nc2ccc3c(c2)N(C)C(=O)CS3)nc1,?,0,0,0,?,0
COC(=O)Cc1c(O)ccn(Cc2cccc3ccccc23)c1=O,?,0,0,0,0,0
COc1ccc(/C=N/NC(=O)c2nonc2C)cc1,0,0,44,62,0,0
O=C(Nc1cccc(S(=O)(=O)N2CCCCCC2)c1)C1=COCCO1,0,-,-,-,0,0
COCCSc1nnc(NC(=O)c2ccco2)s1,?,0,20,0,0,0
O=C(CCN1C(=O)C2CCCCC2C1=O)Nc1nc(-c2ccccc2)cs1 (stereo not given),0,0,17.1,0,0,0
COc1ccc(Oc2nc(-c3cccnc3)nc3ccccc23)cc1,?,0,0,0,?,0
Cc1cc(C)c(S(=O)(=O)N2CCN(C(=O)c3cc(=O)[nH]c4ccccc34)CC2)c(C)c1,?,-,-,-,12µM,0
CCOc1ccc(N(CC(=O)NC2CC2)S(=O)(=O)c2ccc(C)cc2)cc1,0,0,0,0,0,0
CC(=O)c1c(C)oc2ccc(N(C(C)=O)S(=O)(=O)c3cccc4cccnc34)cc12,?,0,0,0,?,0
O=C(CN1CCCc2ccccc21)NCc1ccccc1Cl,0,0,0,0,0,0
CCC1(c2ccccc2)NC(=O)NC1=O (stereo not given),-,-,0,0,-,-
COc1cccc(C(=O)N2CCC(CCC(=O)Nc3cccc(C)c3)CC2)c1,0,0,0,0,?,0
CC1CCN(C(=O)CNC(=O)Cc2ccccc2)CC1,0,0,23,30,0,0
Cc1ccc(C[n+]2cccc(-c3ccccc3)c2)c(C)c1,0.33µM,0,0,0,0.93µM,0
Cc1cc(C(=O)NCc2cccs2)ccc1[N+](=O)[O-],0,0,14,0,0,0
CC1CCN(C(=S)NCCc2ccccc2)CC1,0,0,30,82,-,0
CCC(C)NC(=O)c1cc(-c2ccc(OC)cc2)on1 (stereo not given),0,?,29,66,-,0
COC(=O)C1CC23C=CCN4CCC5(c6ccccc6NC15C2C)C43 (stereo not given),0,0,0,0,1.5µM,0
Clc1ccc(-c2nc3n(n2)Cc2ccccc2-3)cc1,0,0,66,118,0,0
CCCOc1ccc(-c2nnn(CC(=O)c3ccc4c(c3)OCCO4)n2)cc1,7.4µM,0,0,0,?,0
